Bioassay records from PubChem.
SENP7 inh: SENP7 protease inhibition; Q9BQF6; recombinant SENP7, Z-RLRGG-aminoluciferin luminescence, 40 min; inhibition, % at 5 µM; 1.5% of 330,000 active; AID 434973;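 active = inhibition above about 50% at the single test dose, limit read from the data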
HSP90 inh: inhibitors of HSP90 luciferase refolding in rabbit reticulocyte lysate; luciferase refolding luminescence, 3 h; inhibition, % at 5.6 µM; 0.91% of 290,000 active; AID 1789;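 active = inhibition above the screen-wide mean plus 3 SD, computed separately per campaign, cut at about 16% in these data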;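 also: inhibitors lower the luminescence because luciferase stays unfolded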
SENP8 block-1: inhibitors of human SENP8 protease; Q96LD8; 1.2% of 330,000 active; purified SENP8, Z-RLRGG-aminoluciferin cleavage, luminescence; AID 2540; inhibition, % at 10 µM; in the data active = inhibition above about 50%
SENP6 block: inhibitors of human SENP6 protease; Q9GZR1; Recombinant SENP6 catalytic domain, aminoluciferin luminescence; inhibition, % at 10 µM; 1.8% of 330,000 active; AID 2599;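 active = inhibition above about 50% at the single tested dose, limit read from the data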
SENP8 block-2: SENP8 (human) protease inhibition | Q96LD8 | 0.64% of 360,000 active | inhibition, % at 20 µM | recombinant SENP8, Nedd8 substrate fluorescence; in the data active = inhibition mostly above about 40%, no sharp cut-off; inactive = mostly below about 27%
HSP90 confirm: HSP90 inhibition, confirmation assay; inhibition, % at 5.9 µM; rabbit reticulocyte lysate, luciferase refolding luminescence, 3 h; AID 1846; shares compounds with HSP90 inh; 64% of 2,300 active; in the data active = inhibition above about 18%
luciferase ctr: counter-screen for HSP90 inhibitors: inhibitors of firefly luciferase; inhibition, % at 5.9 µM; purified native firefly luciferase, luminescence; 48% of 2,300 active; shares compounds with HSP90 inh;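 active = inhibition above the mean inhibition of all tested sample wells plus 3 SD, cut at about 10% in these data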
Target sequence (P08659 whole entry, looked up): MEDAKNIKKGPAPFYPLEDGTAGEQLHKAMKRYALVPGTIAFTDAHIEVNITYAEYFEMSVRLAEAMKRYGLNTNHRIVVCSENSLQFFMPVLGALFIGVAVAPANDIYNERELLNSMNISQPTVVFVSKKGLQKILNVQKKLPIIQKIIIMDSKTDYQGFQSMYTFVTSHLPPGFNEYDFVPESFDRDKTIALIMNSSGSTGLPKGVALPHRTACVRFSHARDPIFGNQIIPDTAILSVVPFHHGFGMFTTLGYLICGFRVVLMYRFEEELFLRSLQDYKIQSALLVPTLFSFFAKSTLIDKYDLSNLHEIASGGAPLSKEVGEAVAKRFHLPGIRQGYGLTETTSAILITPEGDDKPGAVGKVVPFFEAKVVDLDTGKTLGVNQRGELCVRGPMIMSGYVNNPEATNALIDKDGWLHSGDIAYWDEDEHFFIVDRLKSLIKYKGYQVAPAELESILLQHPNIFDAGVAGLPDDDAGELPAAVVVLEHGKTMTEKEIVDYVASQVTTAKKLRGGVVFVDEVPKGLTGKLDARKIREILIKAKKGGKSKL
Large screens that a line does not name were inactive (follow-up assays come after a bar, where shown). A selection: hits, their analogues and other compounds. The true share with any hit is near 2.8%.

O=C(Nc1ccc(F)cc1)c1ccc(COc2ccccc2)cc1	none
O=C(c1ccc(NS(=O)(=O)c2cccc(F)c2)cc1)N1CCCCC1	HSP90 inh 24 | HSP90 confirm inactive | luciferase ctr inactive
COc1cccc(N=c2oc3ccccc3cc2-c2nc3ccccc3[nH]2)c1	HSP90 inh 24.1 | HSP90 confirm inactive | luciferase ctr inactive
N#Cc1ccc(Oc2ccc(C#N)c(C#N)c2)cc1C#N	none (no result: SENP7 inh, HSP90 inh, SENP8 block-1, SENP6 block)
O=C(Nc1cccc(-c2nc3ncccc3o2)c1)c1sc2ccccc2c1Cl	HSP90 inh 19.6 | HSP90 confirm inactive | luciferase ctr inactive
CC(NC(=O)CNC(=O)C1CCCCC1)c1ccc(S(N)(=O)=O)cc1 (stereo unspecified)	HSP90 inh 31.8 | HSP90 confirm inactive | luciferase ctr inactive
CCCN1Cc2cccc(C(=O)NC(CC(=O)OCC)c3ccc(OC(C)C)cc3)c2C1=O (stereo unspecified)	none
O=C(/C=C/c1ccc2c(c1)OCO2)Nc1nc2ccccc2s1	HSP90 inh 25 | HSP90 confirm 62 | luciferase ctr 20
Cc1ccc(N2C(=O)CC(N3CCN/C3=C3\CC/C(=C\c4ccccc4)C3=O)C2=O)cc1 (stereo unspecified)	HSP90 inh 18 | HSP90 confirm inactive | luciferase ctr inactive
Cc1noc(C)c1NC(=O)N(C)C[C@H]1Oc2ccc(NC(=O)C3CCCCC3)cc2C(=O)N([C@H](C)CO)C[C@@H]1C	none (no result: HSP90 inh)
C/C(=N\NC(=O)Cc1csc(N2CCOCC2)n1)c1ccccc1	none
Cc1ccc(C(=O)NCCSC(C)(C)C)cc1	HSP90 inh 19 | HSP90 confirm 31 | luciferase ctr 24
O=C(O)c1ccc(CSc2nnc(SCc3ccccc3)s2)cc1	none
O=C(/C=C/c1c(F)cccc1Cl)c1ccc(O)cc1	HSP90 inh 24 | HSP90 confirm inactive | luciferase ctr inactive
CC(CCC(=O)NN)C1CCC2C3CCC4CC(O)CCC4(C)C3CCC12C (stereo unspecified)	none (no result: SENP7 inh, HSP90 inh, SENP8 block-1, SENP6 block)
Cc1c(C(=O)Nc2ccc3c(c2)OCCO3)cnn1C	HSP90 inh 35 | HSP90 confirm 57 | luciferase ctr 60
COc1cc(/C=N\NC(=O)CC#N)ccc1OC/C=C/c1ccccc1	none
O=C(NCCc1cccc(Cl)c1)c1ccc2c(c1)OCO2	HSP90 inh 19.6 | HSP90 confirm 40.3 | luciferase ctr 29.2
Cc1cccc(C)c1NC(=O)/C(C#N)=C/c1ccc(-c2ccc(C(=O)O)cc2)o1	HSP90 inh 34 | HSP90 confirm 36 | luciferase ctr inactive
Cc1ccc(-c2nc(N3CCN(C)CC3)c3ccccc3n2)cc1	none
Cc1ccc(SCc2nnc(N)s2)cc1	none
O=C(Nc1sc2c(c1C(=O)NCCCO)CCCC2)c1ccccc1	none
COc1ccccc1N1CC(C(=O)Nc2ccc3c(c2)OCO3)CC1=O (stereo unspecified)	none
CN(C)c1ccc(C(=S)Nc2ccccc2)cc1	HSP90 inh 57 | HSP90 confirm 65 | luciferase ctr inactive
Cc1ccc(C(=O)CN2C(=O)c3ccccc3S2(=O)=O)cc1	HSP90 inh 24 | HSP90 confirm 57 | luciferase ctr inactive
Cn1c(-c2ccccc2)cnc1SCC(=O)N1CCCCC1	HSP90 inh 33 | HSP90 confirm 64 | luciferase ctr 56
O=C(O)c1ccc2nc(-c3ccccc3)c(-c3ccccc3)nc2c1	HSP90 inh 42 | HSP90 confirm 51 | luciferase ctr 37
O=c1cc(NCCCO)c2ccccc2o1	none
NC(=O)c1ccc(NC(=O)CCNC(=O)c2ccco2)cc1	none
O=C(N/N=C/c1cc2c(cc1[N+](=O)[O-])OCO2)c1ccccn1	none
CC(C)C(=O)Nc1nc2cc3c(cc2s1)OCCO3	HSP90 inh 28 | HSP90 confirm 40 | luciferase ctr 34
CCOC(=O)C1CCCN(C(=O)c2ccc3nc(-c4cccc(OC)c4)oc3c2)C1 (stereo unspecified)	HSP90 inh 21 | HSP90 confirm 36 | luciferase ctr 25
Cc1cccc([C@@H]2[C@@H]3C(=O)N(Cc4ccccc4)C(=O)[C@@H]3[C@]3(Cc4ccc(Cl)cc4)C(=O)N(c4ccc(Br)cc4)C(=O)N23)c1	HSP90 inh 27 | HSP90 confirm inactive | luciferase ctr inactive
Cc1c(O)ccc(C(=O)CN2CCN(Cc3ccc4c(c3)OCO4)CC2)c1O	HSP90 inh 84 (no result: SENP7 inh, SENP8 block-1, SENP6 block) | HSP90 confirm inactive | luciferase ctr inactive
CC(=O)OC1(C(C)=O)CCC2C3CC(C(F)(F)F)C4=CC(=O)CCC4(C)C3CCC21C (stereo unspecified)	none (no result: SENP7 inh, HSP90 inh, SENP8 block-1, SENP6 block)
CN(C(=O)COC(=O)c1cccnc1Nc1cccc(C(F)(F)F)c1)C1CCS(=O)(=O)C1 (stereo unspecified)	none
COc1ccc(N(CC(=O)Nc2ccc3c(c2)OCCO3)S(C)(=O)=O)c(OC)c1	none
Cc1c(Cl)cccc1NC(=O)CCCn1cnc([N+](=O)[O-])n1	HSP90 inh 18 | HSP90 confirm inactive | luciferase ctr inactive
CC(C)CN(CCCNC(=O)CN1C(=O)COc2ccc(S(=O)(=O)N3CCCC3)cc21)CC(C)C	HSP90 inh 22.0 | HSP90 confirm inactive | luciferase ctr inactive
CCc1noc(C)c1C(=O)Nc1cccc2ncccc12	none
CCc1ccc(-c2cc(C(=O)Nn3cnnc3)c3ccccc3n2)cc1	HSP90 inh 30 | HSP90 confirm 56 | luciferase ctr 30
Cc1nc(NC(=O)C2CC2)sc1C(=O)Nc1ccccc1	none
CC(=O)Nc1cccc(-c2cc(-c3c(Cl)cccc3Cl)no2)c1	HSP90 inh 19 | HSP90 confirm inactive | luciferase ctr inactive
COCCn1c(C)cc(C(=O)COC(=O)c2ccc[nH]c2=O)c1C	HSP90 inh 31 | HSP90 confirm 45 | luciferase ctr 54
O=C(O)C(Cc1c[nH]c2ccccc12)NS(=O)(=O)c1ccc(Br)cc1 (stereo unspecified)	none
O=C(O)c1ccc(NC(=S)NC(=O)c2cncc(Br)c2)cc1	HSP90 inh 51 | HSP90 confirm 25 | luciferase ctr inactive
Cc1ccc(/C=N/Nc2nc(Cl)c(Cl)cc2Cl)s1	none
Cc1[nH]n(-c2ccccc2)c(=O)c1N=Nc1ccc(C(N)=O)cc1	HSP90 inh 25 | HSP90 confirm 39 | luciferase ctr inactive
CCC/C=N/Nc1nc2ccccc2s1	HSP90 inh 20 | HSP90 confirm inactive | luciferase ctr inactive
O=C1N/C(=N\S(=O)(=O)Cc2ccccc2)S/C1=C/c1cccc([N+](=O)[O-])c1	none
COc1ccc(C2NC(=O)CS2)cc1 (stereo unspecified)	none
CC(=O)N/N=C\c1cccc(OC/C=C/c2ccccc2)c1	HSP90 inh 21 | HSP90 confirm 19 | luciferase ctr inactive
Cc1cc(-c2nnc(SCc3ccccn3)o2)no1	none
C=CCc1ccc(OCCn2cccc2C=O)c(OC)c1	HSP90 inh 23 | HSP90 confirm 35 | luciferase ctr inactive
O=C(NCc1ccccn1)c1cccn1-c1ncc(C(F)(F)F)cc1Cl	HSP90 inh 41.2 | HSP90 confirm inactive | luciferase ctr inactive
CCC(=O)N1CCc2cc(S(=O)(=O)CCC(=O)NCc3ccco3)ccc21	HSP90 inh 23 | HSP90 confirm inactive | luciferase ctr inactive
CNc1nc(-c2ccccn2)nnc1-c1ccccc1	none
